# Source: PubChem (National Center for Advancing Translational Sciences (NCATS))
# PI5P4Ka inh – qHTS for Inhibitors of phosphatidylinositol 5-phosphate 4-kinase (PI5P4K); PI5P4Kalpha enzyme, ADP-Glo luminescence, 60 min; active compounds read low; max response, %; 330,000 compounds, 1.2% hits; Phosphatidylinositol 5-phosphate 4-kinase type-2 alpha (Homo sapiens), P48426; active = max response of -50% or lower; inconclusive = between -30% and -50%; inactive = -30% or higher; note: value at the top dose of about 77 µM; % is set by controls: 0 for no effect and ±100 for the full control effect
# Target sequence (P48426 whole entry, looked up): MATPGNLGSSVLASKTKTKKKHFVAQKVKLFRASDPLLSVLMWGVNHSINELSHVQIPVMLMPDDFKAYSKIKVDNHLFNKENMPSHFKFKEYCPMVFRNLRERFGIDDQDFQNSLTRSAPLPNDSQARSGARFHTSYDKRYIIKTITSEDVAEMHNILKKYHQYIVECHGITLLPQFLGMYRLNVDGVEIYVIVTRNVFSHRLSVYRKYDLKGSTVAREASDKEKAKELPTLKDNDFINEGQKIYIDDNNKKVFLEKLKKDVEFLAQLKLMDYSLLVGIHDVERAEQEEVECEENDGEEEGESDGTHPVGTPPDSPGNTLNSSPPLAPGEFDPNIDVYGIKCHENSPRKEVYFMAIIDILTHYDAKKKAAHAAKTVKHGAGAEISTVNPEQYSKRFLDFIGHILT
#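 Controls without substrate or without enzyme flank wells where PI5P4Kalpha converts substrate using 5 microM ATP (final). Incubation lasts 60 minutes at room temperature; ADP formed is read by ADP-Glo luminescence.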
# BAZ2B block – qHTS Assay for Inhibitors of BAZ2B; Bromodomain adjacent to zinc finger domain protein 2B (Homo sapiens), Q9UIF8; AlphaScreen BAZ2B-H3K14Ac peptide displacement; Potency, µM (highest dose often 114 µM), for inactives: top-dose activity change, negative = inhibition, usual class: inhibitors; AID 504333, 2011; 360,000 compounds, 4.4% hits; note: potency is the fitted concentration of half-maximal effect; % is set by controls: 0 for no effect and ±100 for the full control effect; nearly all actives have a fitted effect of over 60% in size
#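 Protein-peptide AlphaScreen: BAZ2B 50 nM, b-H3K14Ac 50 nM, 1x PBS pH 7.4 + 0.01% Tween-20. Preincubation 30 min RT; cpd 30 min RT (top 110 uM); beads 20 min RT, light-protected.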
# G9a block – qHTS Assay for Inhibitors of Histone Lysine Methyltransferase G9a; G9a H3K9 monomethylation, AlphaScreen, 2 h; 350,000 compounds, 8.8% hits; Potency, µM (series often up to 102 µM), without a hit: top-dose activity, negative = inhibition, hits mostly inhibitors; note: potency is the fitted concentration of half-maximal effect; % is set by controls: 0 for no effect and ±100 for the full control effect; nearly all actives have a fitted effect of over 75% in size
#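 Compounds were preincubated with 20 nM G9a for 15 min, after which biotinylated H3K9 peptide (500 nM) and SAM (20 uM) started a 2 h room-temperature reaction. Monomethylated product was quantified by antibody-based AlphaScreen chemiluminescence.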
# PLK1 PBD inh – qHTS for Inhibitors of PLK1-PDB (polo-like kinase 1 - polo-box domain): Primary Screen; Plk1 PBD binding of FITC phosphopeptide, fluorescence polarization; Potency, µM, inactives show max response, negative = inhibition, most hits filed as inhibitors; 360,000 compounds, 2.8% hits; AID 720504, 2013; note: potency is the fitted concentration of half-maximal effect; series mostly up to about 57 µM; % is set by controls: 0 for no effect and ±100 for the full control effect; nearly all actives have a fitted effect of over 65% in size
# JMJD2A Tudor inh – qHTS Assay for Inhibitors of JMJD2A-Tudor Domain. Lysine-specific demethylase 4A (Homo sapiens), O75164. AlphaScreen JMJD2A-Tudor / H3K4me3 peptide binding. Potency, µM (highest dose often 114 µM), for the others: at the highest dose activity change, negative = inhibition, hits mostly inhibitors. 390,000 compounds, 4.4% hits. AID 504339, 2011; note: potency is the fitted concentration of half-maximal effect; % is set by controls: 0 for no effect and ±100 for the full control effect; nearly all actives have a fitted effect of over 50% in size
# HP1b chromo inh – HTS for Inhibitors of HP1-beta Chromodomain Interactions with Methylated Histone Tails. Chromobox protein homolog 1 (Homo sapiens), P83916. AlphaScreen HP1-beta / biotin-H3K9me3 peptide binding. Potency, µM (doses to about 114 µM), inactives show at the top dose activity change, negative = inhibition, usual class: inhibitors. 390,000 compounds, 0.56% hits. AID 540317, 2011; note: potency is the fitted concentration of half-maximal effect; nearly all actives have a fitted effect of over 70% in size
# Target sequence (P83916 whole entry, looked up): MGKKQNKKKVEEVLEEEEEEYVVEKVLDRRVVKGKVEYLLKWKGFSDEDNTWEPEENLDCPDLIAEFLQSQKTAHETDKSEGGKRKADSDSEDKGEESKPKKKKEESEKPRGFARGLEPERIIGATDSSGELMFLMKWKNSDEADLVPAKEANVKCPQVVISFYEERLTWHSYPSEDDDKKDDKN
#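 Compound inhibition of the preformed complex between 50 nM HP1-beta and 50 nM biotinylated H3K9me3 peptide was read by AlphaScreen. Buffer was PBS pH 7.4 with 0.01% Tween-20. Incubations ran 30 min at room temperature, with 10 ug/mL donor/acceptor beads.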
# The depositor's hits bear a star; i = inactive; ? = inconclusive; nt = not tested or not shown; ! = not active in a repeat; [ ] = dose if it differs, or a comment. An excerpt weighted towards active compounds, which were near 12% of everything screened. Unless noted, calls come from the whole dose curve; as a rule, active = well fitted curve in the direction sought with a large enough effect; inconclusive = small, poorly fitted or top-dose-only effect, or another doubt; inactive = no such curve, though single readings can be large; an effect the other way counts as inactive or inconclusive.
SMILES,PI5P4Ka inh,BAZ2B block,G9a block,PLK1 PBD inh,JMJD2A Tudor inh,HP1b chromo inh
O=C1c2ccccc2-c2onc3ccc(NCc4ccco4)c1c23,-20.3,111.9%,i,3.36µM*,?,i
Clc1ccc2c(SCC3CO3)c3ccccc3nc2c1 (stereo not drawn),1.9,nt,nt,-25.6%,0.7%,88.2%
CCN1C(=O)/C(=C/c2ccc(N3CCCC3)cc2)NC1=S,-3.2,25.1µM*,3.16µM*,56.2%,?,?
O=C(COC(=O)Cn1cnc2ccccc21)Nc1ccc2c(c1)C(=O)c1ccccc1C2=O,-5.5,-11.7%,?,-6.7%,-11.4%,29.1%
COCCN(C(=O)CN1CCc2ccccc21)c1c(N)n(Cc2ccccc2)c(=O)[nH]c1=O,-7.3,-1.1%,?,2.0%,-9.4%,45.5%
COc1ccc(CNC(=O)CCC(=O)N2CC3CCCN3c3ccccc32)cc1 (stereo not drawn),nt,-36.8%,-14.2%[59 µM],nt,?,-4.9%
COCCn1nnnc1C(c1ccc2ncccc2c1)N1CCc2ccccc21 (stereo not drawn),nt,-35.8%,50.1µM*,-0.4%,-23.0%,10.8%
CC(C)(C)n1nc2c(c1NC(=O)Cc1ccc(F)cc1)CSC2,-8.2,7.5%,44.7µM*,-12.0%,-21.4%,26.6%
O=C(O)c1ccc2c(c1)C(=O)N(c1ccc(Nc3ccccc3)cc1)C2=O,-27.9,-23.5%,?,-18.7%,-33.6%,3.2%
Cc1cccc(NC(=O)CNC(=O)COC(=O)C2CC2C)c1C (stereo not drawn),-9.1,nt,nt,-3.1%,-19.5%,-8.4%
Cc1ccc(CNC(=O)c2nc(-c3ccc(Cl)cc3)n3c2CCCCC3)cc1,nt,10µM*,8.91µM*,nt,22.4µM*,?
Cc1cccc(NC(=S)N2CCCCC2c2cccnc2)c1C (stereo not drawn),-0.5,-4.1%,-24.9%,-5.1%,-6.0%,-6.2%
CSc1nnc2c(n1)OC1(Nc3ccccc3-2)C(=O)Nc2ccccc21 (stereo not drawn),-26.1,nt,-9.2%,26.7µM*,?,22.6%
O=C(CCN1C(=O)C2C3CC(C(Br)C3Br)C2C1=O)OCC(=O)c1ccccc1 (stereo not drawn),-7.3,5.5%,9.7%[59 µM],26.7µM*,79.4µM*,-3.7%
Cc1ccc(NC(=O)NC2CCCCC2)cc1Cl,nt,-2.9%,21.9%[12.7 µM],-2.7%,-4.0%,18.7%
CCCC[C@@H]1CC2=C(C(=O)OC(C)(C)O2)[C@@H](c2ccc(Cl)cc2)O1,-0.9,nt,nt,-6.3%,nt,nt
COc1ccc(NC(=O)CN(C)CC(=O)N2CCCCCC2)cc1,5.9,26.9%,56.2µM*,-5.7%,14.1µM*,24.1%
CC(=O)N1CCN(c2ccc(NCc3ccc(F)cc3)cc2)CC1,-1.0,-34.6%,7.94µM*,-9.3%,?,6.2%
Cc1ccc(NC(=O)C2=C(O)c3sccc3N(C)S2(=O)=O)cc1,?,0.8%,-8.6%[12.7 µM],-8.1%,?,17.5%
Cc1ccc(Cc2c(-c3cccc(Br)c3)nc3cc(C)c(Br)c(C)n23)cc1,15.2,nt,nt,2.9%,nt,nt
COc1ccccc1CNC(=O)c1ccc(-c2ccccc2C(F)(F)F)o1,5.7,-32.7%,?,-5.3%,19.0%,54.1%
O=C1NN(c2ccccc2)C(=O)C1=Cc1ccccc1,-8.4,nt,nt,10.6µM*,nt,nt
Cc1nn(C)cc1/C=C1\SC(=S)NC1=O,-81.9*,14.1%,?,-3.0%,-12.9%,38.2%
Cc1cccc(NC(=S)NCC2CCCO2)c1 (stereo not drawn),-1.8,-1.9%,50.1µM*,-27.4%,-4.8%[11.4 µM],42.1%
NNC(=O)C(C(=O)OCc1ccccc1)c1ccccc1 (stereo not drawn),nt,nt,nt,nt,-20.5%,nt
SMILES,PI5P4Ka inh,BAZ2B block,G9a block,PLK1 PBD inh,JMJD2A Tudor inh,HP1b chromo inh
CCC(C)NC(=O)C(NS(=O)(=O)c1cccc2nsnc12)c1ccccc1 (stereo not drawn),-15.9,8.3%,22.9%,-6.5%,-17.8%,-12.5%
CC(/C=C1\SC(=S)N(C(C(=O)O)c2ccccc2)C1=O)=C\c1ccccc1 (stereo not drawn),16.9,?,nt,26.7µM*,?,12.6%
COCC(=O)N1CCC(Oc2ccc(C(=O)N(C)C(C)c3ccon3)cc2)CC1 (stereo not drawn),10.6,3.8%,nt,-5.7%,-7.6%,11.6%
CCOc1cc(CNc2ccccc2)cc(Br)c1OCc1ccccc1F,nt,3.6%,13.2%[12.7 µM],-0.8%,9.8%,72.6%
CCC(=O)c1ccc(OCC(=O)OCC(=O)NCCCc2ccccc2)cc1,-11.9,8.9%,-38.2%,0.6%,-6.2%,43.3%
Cn1c(=O)cnc2cnc(Oc3ccccc3)nc21,nt,nt,5.3%[12.7 µM],nt,nt,nt
COc1ccc(-n2cc(CNCc3cccnc3)c(-c3cccc(F)c3)n2)cc1,37.0,-37.1%,-1.2%[12.7 µM],-9.3%,-22.8%,5.0%
Cc1cc(-c2ccccc2)nc(SCC(=O)c2cccc([N+](=O)[O-])c2)n1,nt,?,-9.5%,-0.7%,-35.9%,0.3%
CN(Cc1cc(=O)n2ccsc2n1)C1CCCCC1,6.6,-31.1%,50.1µM*,-10.4%,-3.4%,27.1%
Oc1ccc(Cl)cc1Nc1nc2ccccc2n2cnnc12,nt,1.6%,0.0%[59 µM],nt,4.4%,44.8%
COc1cc2c(cc1OC)CN(Cc1cc(=O)n3cc(C)ccc3n1)CC2,1.5,-1.4%,35.5µM*,-9.5%,-15.7%,36.1%
COc1ccccc1N1CCN(CCCCN2C(=O)CCC2=O)CC1,nt,nt,-9.2%[59 µM],nt,nt,nt
COCCCNC(=O)c1cccc2c(-c3cccc(C(N)=O)c3)coc12,0.0,nt,nt,-10.9%,nt,nt
COc1cc(CN2CCN(S(=O)(=O)c3ccc(F)cc3)CC2)cc(OC)c1OC,nt,4.5%,7.94µM*!,-12.1%,7.94µM*,?
CCN(CC)c1ccc(NC(=O)c2ccco2)cc1,nt,-33.8%,35.5µM*,-1.7%,?,-0.8%
O=C1N=C(N2C=CC(=C3C=CNC=C3)C=C2)/C(=C/N=NC(=O)c2ccccc2O)S1,-60.7*,50.1µM*,70.8µM*,-29.9%,?,44.7µM*
